Laboratory results published in PubChem BioAssay (Tox21).
Inconclusive results are not listed. Calls of active or inactive are those of the source. Unless noted, the call rests on the fitted dose curve; in most records, active means well fitted curve in the direction sought with a large enough effect in the repeat runs; inconclusive means weak or mixed curves; inactive means no such curve, though single readings can be large; an effect the other way counts as inactive or inconclusive.

What was measured:
[1] = A CellTox Green Cytotoxicity Assay to monitor cytotoxicity in HEK293 cells - 16 hour (AID 1224888); further: nearly all actives have a fitted effect of over 35% in size
In short: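 HEK293 cells, 600/well, were preincubated 5 hours and then exposed to compounds at 37 C for up to 40 hours. A cell-impermeant cyanine dye staining dead-cell DNA was read by fluorescence at 0, 8, 16, 24, 32 and 40 h time points.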

[2] = qHTS RealTime-Glo MT Cell Viability Assay in HepG2 cells - 0 hour (AID 1224889); further: nearly all actives have a fitted effect of over 50% in size
In short: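 Compound treatment began 5 h after plating HepG2 cells (600/well) with NanoLuc luciferase and prosubstrate. Plates stayed at 37 C for 40 h; luminescence was captured at six time points, 0 h through 40 h.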

[3] = A CellTox Green Cytotoxicity Assay to monitor cytotoxicity in HepG2 cells - 8 hour (AID 1224890); further: nearly all actives have a fitted effect of over 45% in size
In short: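 HepG2 cells, 600/well, preincubated 5 h with CellTox Green dye, then exposed to Tox21 compounds in DMSO at 37 C for up to 40 h. Dead-cell DNA fluorescence read at the indicated time point.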

[4] = qHTS assay to identify small molecule antagonists of the estrogen receptor alpha (ER-alpha) signaling pathway using the BG1 cell line in the presence of 0.1 nM 17-beta-estradiol - cell viability counter screen (AID 1259241); further: nearly all actives have a fitted effect of over 40% in size
In short: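 Estradiol-stimulated (0.1 nM) VM7Luc4E2 cells exposed to compounds 22 hr; viability measured by fluorescence of cleaved CellTiter-Fluor substrate after 30 min.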

[5] = qHTS assay to identify small molecule antagonists of the androgen receptor (AR) signaling pathway using the MDA cell line in the presence of 0.5 nM R1881 - cell viability counter screen (AID 1259242); further: nearly all actives have a fitted effect of over 45% in size
In short: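 MDA-kb2 cells (MMTV-luciferase, AR/GR responsive) were treated with compounds plus 0.5 nM R1881 (final) for 16 hr at 37C, 0% CO2. Viability was then read in the same wells as live-cell protease fluorescence (CellTiter-Fluor, 30 min).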

[6] = target: Estrogen receptor (Homo sapiens) (UniProt P03372); assay: qHTS assay to identify small molecule antagonists of the estrogen receptor alpha (ER-alpha) signaling pathway using the BG1 cell line in the presence of 0.1 nM 17-beta-estradiol (AID 1259244); further: nearly all actives have a fitted effect of over 50% in size
Chain of Estrogen receptor (Homo sapiens) (P03372 whole entry, looked up): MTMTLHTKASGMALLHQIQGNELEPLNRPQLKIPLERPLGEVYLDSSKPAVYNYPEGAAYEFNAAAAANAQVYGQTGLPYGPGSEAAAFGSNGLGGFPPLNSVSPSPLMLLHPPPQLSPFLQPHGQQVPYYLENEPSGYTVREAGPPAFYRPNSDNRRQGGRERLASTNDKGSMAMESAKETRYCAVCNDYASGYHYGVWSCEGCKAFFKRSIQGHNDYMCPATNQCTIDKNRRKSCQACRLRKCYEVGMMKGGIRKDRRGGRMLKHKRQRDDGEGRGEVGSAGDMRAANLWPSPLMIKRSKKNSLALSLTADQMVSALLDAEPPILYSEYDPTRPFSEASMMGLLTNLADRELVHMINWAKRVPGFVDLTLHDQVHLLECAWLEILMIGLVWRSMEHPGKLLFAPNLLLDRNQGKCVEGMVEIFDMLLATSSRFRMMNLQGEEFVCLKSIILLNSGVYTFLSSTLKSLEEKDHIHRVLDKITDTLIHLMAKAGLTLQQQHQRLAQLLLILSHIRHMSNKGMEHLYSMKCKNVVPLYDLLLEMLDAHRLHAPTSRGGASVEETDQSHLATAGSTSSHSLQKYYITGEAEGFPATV
In short: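 VM7Luc4E2 cells (endogenous full-length ER-alpha, 4×ERE-luciferase), kept 5 days in phenol red-free, charcoal-stripped FBS medium; 4,000 cells/well. Compounds added with 0.1 nM (final) 17beta-estradiol, 22 hr at 37C; luminescence read with ONE-Glo after 30 min.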

[7] = qHTS assay to identify small molecule HDAC inhibitors (AID 1259364); further: top concentration of the series differs between compounds; nearly all actives have a fitted effect of over 45% in size
In short: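 Wild-type HCT-116 cells, plated overnight at 37 C, exposed to compounds 2 hr at 37 C; luminogenic HDAC-Glo substrate then added 30 min at room temperature. Luminescence reports relative endogenous class I/II HDAC activity.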

[8] = qHTS assay to identify small molecule agonists of the sonic hedgehog signaling (Shh) pathway - cell viability counter screen (AID 1259366); further: nearly all actives have a fitted effect of over 50% in size
In short: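 Same-well cytotoxicity read. Gli1-Luc reporter 3T3 cells; compounds 24hr, 37C/5% CO2; CellTiter-Fluor fluorescence.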

[9] = qHTS assay to identify small molecule antagonists of the sonic hedgehog signaling (Shh) pathway - cell viability counter screen (AID 1259367); further: nearly all actives have a fitted effect of over 55% in size
In short: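 NIH/3T3-derived Gli1-Luc reporter cells (2,000 per well) rested 4 hr at 37 C, then received DMSO compounds plus conditioned medium. After 23 hr of treatment, CellTiter-Fluor was added for 1 hr at 37C and fluorescence read.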

[10] = qHTS assay to identify small molecule agonists of the sonic hedgehog signaling (Shh) pathway (AID 1259368; calls by dose curve;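 further: NIH/3T3-derived 3T3Gli1-Luc cells carrying a stable Gli1-driven firefly luciferase reporter; series mostly up to about 92 µM; nearly all actives have a fitted effect of over 15% in size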)
In short: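 NIH/3T3-derived 3T3Gli1-Luc cells with stably integrated Gli1-driven firefly luciferase, 2,000 cells/well, compounds added after 4 hr. Incubated 24 hr at 37C, 5% CO2; luminescence read after 30 min with luciferase reagent at room temperature.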

[11] = qHTS assay to identify small molecule antagonists of the sonic hedgehog signaling (Shh) pathway (AID 1259369; calls by dose curve; further: nearly all actives have a fitted effect of over 45% in size)
In short: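 NIH/3T3-derived Gli1-Luc reporter cells plated 4 h, dosed with compound, then stimulated with conditioned medium for 24 h at 37 C. Firefly luciferase luminescence read after 30 min with detection reagent at room temperature.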

[12] = target: Estrogen receptor beta (Homo sapiens) (UniProt Q92731); assay: qHTS assay to identify small molecule agonists of the estrogen receptor beta (ER-beta) signaling pathway (AID 1259377; active means well fitted activation curve with a large enough effect in the signal ratio in the repeat runs, not every such curve was filed as active; the % refers to the signal ratio)
Chain of Estrogen receptor beta (Homo sapiens) (Q92731 whole entry, looked up): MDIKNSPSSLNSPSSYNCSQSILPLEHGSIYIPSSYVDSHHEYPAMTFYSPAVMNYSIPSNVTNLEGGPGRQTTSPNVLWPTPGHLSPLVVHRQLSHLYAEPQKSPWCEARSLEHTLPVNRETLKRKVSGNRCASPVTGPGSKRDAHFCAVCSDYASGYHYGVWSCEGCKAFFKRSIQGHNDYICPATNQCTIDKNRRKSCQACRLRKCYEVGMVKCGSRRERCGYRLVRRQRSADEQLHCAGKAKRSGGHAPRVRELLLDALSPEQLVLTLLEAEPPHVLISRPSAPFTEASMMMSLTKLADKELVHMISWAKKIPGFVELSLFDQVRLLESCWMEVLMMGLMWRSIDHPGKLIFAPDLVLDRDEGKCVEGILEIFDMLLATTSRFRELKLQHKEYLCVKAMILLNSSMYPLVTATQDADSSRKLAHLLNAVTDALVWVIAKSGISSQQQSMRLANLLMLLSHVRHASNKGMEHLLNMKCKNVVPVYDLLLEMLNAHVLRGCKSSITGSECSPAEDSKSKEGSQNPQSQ
In short: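 Read-out: beta-lactamase FRET fluorescence. Cell line: ER-beta-UAS-bla HEK293T in 2% charcoal-stripped FBS. Exposure: 16 hr at 37C. Substrate step: 2 h at room temperature.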

[13] = target: Estrogen receptor beta (Homo sapiens) (UniProt Q92731); assay: qHTS assay to identify small molecule antagonists of the estrogen receptor beta (ER-beta) signaling pathway (AID 1259378; active means well fitted inhibition curve with a large enough effect in the signal ratio in the repeat runs, not every such curve was filed as active; the % refers to the signal ratio)
In short: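 ER-beta-UAS-bla HEK293T (GripTite) cells in 2% charcoal-stripped FBS medium were preincubated 6 hr at 37C, dosed with compound, then stimulated with 1 nM E2 (final) for 16 hr; beta-lactamase reporter read by B/G FRET fluorescence after 2 hr substrate loading.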

[14] = qHTS assay to identify small molecule agonists of the estrogen receptor beta (ER-beta) signaling pathway - cell viability counter screen (AID 1259380); further: nearly all actives have a fitted effect of over 30% in size
In short: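 ER-beta-UAS-bla HEK293T cells in medium with 2% charcoal-stripped FBS, pre-incubated 6 hr, then treated 16 hr at 37C. Cytotoxicity read in the same wells by CellTiter-Glo luminescence after 30 min at room temperature.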

[15] = qHTS assay to identify small molecule antagonists of the estrogen receptor beta (ER-beta) signaling pathway - cell viability counter screen (AID 1259382); further: series mostly up to about 92 µM; nearly all actives have a fitted effect of over 55% in size
In short: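 ER-beta-UAS-bla HEK293T cells in 2% charcoal-stripped FBS medium, treated with compound plus 1 nM 17-beta-estradiol for 16 h at 37C. Viability read by CellTiter-Glo luminescence after 30 min at room temperature in the same wells.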

[16] = qHTS assay to identify small molecule HDAC inhibitors - cell viability counter screen (AID 1259365); further: series mostly up to about 92 µM; nearly all actives have a fitted effect of over 50% in size
In short: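 After overnight seeding at 1,500 cells per well, wild-type HCT-116 cultures took up compounds in DMSO for 2hr at 37 C. Viable cell content came from luminescence with CellTiter-Glo.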

[17] = qHTS assay to identify small molecule agonists of the androgen receptor (AR) signaling pathway in the presence of an antagonist - cell viability counter screen (AID 1259379);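 further: MDA-kb2 human breast cancer cells carrying an MMTV luciferase reporter; series mostly up to about 92 µM; nearly all actives have a fitted effect of over 25% in size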
In short: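 MDA-kb2 cells (MMTV-luciferase, AR/GR), 3,000/well, 5 h attachment, then 3.0 µM nilutamide (final) and compounds at 15 concentrations. Viability by CellTiter-Fluor fluorescence after 16 h at 37 °C, 0% CO2, in the reporter wells.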

[18] = target: Androgen receptor (Homo sapiens) (UniProt P10275); assay: qHTS assay to identify small molecule agonists of the androgen receptor (AR) signaling pathway in the presence of an antagonist (AID 1259381; calls by dose curve; further: nearly all actives have a fitted effect of over 15% in size)
Chain of Androgen receptor (Homo sapiens) (P10275 whole entry, looked up): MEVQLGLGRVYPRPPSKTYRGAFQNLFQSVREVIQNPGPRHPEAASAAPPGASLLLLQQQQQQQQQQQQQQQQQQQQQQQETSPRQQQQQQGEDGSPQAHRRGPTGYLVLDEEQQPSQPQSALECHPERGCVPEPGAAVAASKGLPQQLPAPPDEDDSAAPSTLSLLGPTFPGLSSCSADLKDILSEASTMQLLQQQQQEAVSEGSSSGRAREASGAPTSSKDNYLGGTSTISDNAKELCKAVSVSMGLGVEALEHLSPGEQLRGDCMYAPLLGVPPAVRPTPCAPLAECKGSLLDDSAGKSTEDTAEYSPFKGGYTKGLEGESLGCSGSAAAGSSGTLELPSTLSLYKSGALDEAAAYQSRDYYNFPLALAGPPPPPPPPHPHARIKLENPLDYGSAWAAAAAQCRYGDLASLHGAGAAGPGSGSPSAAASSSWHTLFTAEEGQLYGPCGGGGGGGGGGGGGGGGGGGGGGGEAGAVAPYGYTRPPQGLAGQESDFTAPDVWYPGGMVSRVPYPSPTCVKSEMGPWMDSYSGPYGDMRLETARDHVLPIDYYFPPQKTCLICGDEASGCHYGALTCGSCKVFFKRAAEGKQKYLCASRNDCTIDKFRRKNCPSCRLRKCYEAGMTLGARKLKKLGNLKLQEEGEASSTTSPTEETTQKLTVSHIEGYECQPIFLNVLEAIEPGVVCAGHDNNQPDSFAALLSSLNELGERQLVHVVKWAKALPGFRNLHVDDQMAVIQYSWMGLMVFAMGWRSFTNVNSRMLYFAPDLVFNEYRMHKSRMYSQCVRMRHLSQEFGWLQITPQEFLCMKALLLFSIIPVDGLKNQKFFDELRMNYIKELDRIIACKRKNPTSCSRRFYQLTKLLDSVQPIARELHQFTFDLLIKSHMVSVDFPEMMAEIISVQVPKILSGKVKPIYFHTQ
In short: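 MDA-kb2 cells carrying MMTV-luciferase (AR/GR responsive), 3,000 cells/well, co-treated with 3.0 uM nilutamide final. Compounds at 15 concentrations, 16 hr at 37C without CO2. Luciferase luminescence read after 30 min with ONE-Glo.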

[19] = qHTS assay to identify small molecule phospholipidosis (PLD) inducers (AID 1259344; active means well fitted curve in the direction sought with a large enough effect; an effect the other way counts as inactive or inconclusive)
In short: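 HepG2 cells on collagen I, attached 4 h at 37 C, were co-treated with compound and LipidTOX Red dye for 24 h at 37 C, then fixed with paraformaldehyde plus Hoechst 33342 and imaged by high-content microscopy for phospholipid accumulation.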

Measured: Potency

COP(=O)(O)OP(=O)(O)OC
not listed: [16] | [17] | [18] | [19]
inactive: all other assays above

C=C(C)c1cccc(C(C)(C)N=C=O)c1
not listed: [16] | [17] | [18] | [19]
inactive: all other assays above

OC1(c2ccc(Cl)cc2)CCNCC1
not listed: [8] | [9] | [10] | [19]
inactive: all other assays above

CCCCCCCCCCOC(C)=O
not listed: [9] | [12] | [13] | [15] | [16] | [18] | [19]
inactive: all other assays above

CC(N)CCCC(C)(C)O (centres undefined)
not listed: [6] | [8] | [14] | [18]
inactive: all other assays above

COC(=O)c1ccccc1C(=O)O
not listed: [5] | [18] | [19]
inactive: all other assays above

CC1(C)Oc2ccc(C#N)cc2[C@@H](N2CCCC2=O)[C@@H]1O
not listed: [5] | [16] | [18]
inactive: all other assays above

COC(=O)/C=C\C(=O)O
not listed: [5] | [15] | [17] | [18] | [19]
inactive: all other assays above

CC1(C)O[C@H]2CC(=O)OC[C@]23[C@H]2CC[C@@]4(C)[C@H](c5ccoc5)OC(=O)[C@H]5O[C@]54[C@]2(C)C(=O)C[C@@H]13
not listed: [5] | [8] | [9] | [14] | [16] | [18]
inactive: all other assays above

OC[C@@H](O)C(O)[C@@H](O)CO (some centres undefined)
not listed: [6] | [7] | [12] | [13] | [14] | [18] | [19]
inactive: all other assays above

C=C(C)[C@@H]1CC=C(C)C(=O)C1
not listed: [6] | [8] | [15] | [18] | [19]
inactive: all other assays above

O=C(Cn1ccnc1[N+](=O)[O-])NCc1ccccc1
not listed: [5] | [7] | [8] | [15] | [18]
inactive: all other assays above

CO[Si](CCCn1c(=O)n(CCC[Si](OC)(OC)OC)c(=O)n(CCC[Si](OC)(OC)OC)c1=O)(OC)OC
not listed: [6] | [9] | [12] | [13] | [18] | [19]
inactive: all other assays above

CC(C)=CCC/C(C)=C/COC=O
not listed: [6] | [17] | [18] | [19]
inactive: all other assays above
